Experimental data: PubChem BioAssay (EPA / NIEHS)
Values joined by “and” are separate entries in the source; they are usually repeats but may differ in a detail not shown here. Equal entries are not always repeated. A structure can be active in one record and inactive in another. Active and inactive are the calls of the source. Rule for the calls: active = hit-call score of the fitted dose curve at least 0.9, where 1 is the maximum; inactive = score below 0.9.

Experiments:
[1] = BSK_3C_TissueFactor: BioMAP Diversity Plus: 3C Assay for Tissue Factor Biomarker Activity (AID 2282997); settings: BioMAP 3C HUVEC, tissue factor biomarker readout; actives raise or lower the signal
Summary of the method: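 Primary human umbilical vein endothelial cells in the 3C system were exposed to test chemical for 24 h, then Tissue Factor measured by ELISA. Activity was fitted bidirectionally against DMSO as negative control and baseline.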

[2] = BSK_3C_uPAR: BioMAP Diversity Plus: 3C Assay for Urokinase-type plasminogen activator receptor (uPAR) Biomarker Activity (AID 2282998); settings: BioMAP 3C HUVEC, uPAR biomarker ELISA; actives raise or lower the signal
Summary of the method: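 Cell-surface uPAR on HUVEC (3C system) read by ELISA at 24 h post-treatment, with DMSO as baseline and fitting in both directions. Parallel cultures stained with SRB to flag overt cytotoxicity.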

[3] = BSK_3C_VCAM1: BioMAP Diversity Plus: 3C Assay for Vascular cell adhesion molecule 1 (VCAM1) Biomarker Activity (AID 2282999); settings: BioMAP 3C HUVEC, VCAM1 ELISA, cytokine-stimulated; actives raise or lower the signal
Summary of the method: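 Endothelial cells from human umbilical vein are treated with test chemical. At 24 h, VCAM-1 is measured by ELISA, and responses in either direction are fitted relative to DMSO.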

[4] = BSK_4H_Eotaxin3: BioMAP Diversity Plus: 4H Assay for Eotaxin 3 Biomarker Activity (AID 2283000); settings: primary human endothelial cells (HUVEC); actives raise or lower the signal
Summary of the method: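 HUVEC, 24 h post-dose, ELISA for Eotaxin-3/CCL26. Gain or loss of signal fitted bidirectionally vs DMSO baseline.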

[5] = read-out: Intercellular Adhesion Molecule 1 (ICAM1), ICAM1 (gene 3383); experiment: BSK_3C_ICAM1: BioMAP Diversity Plus: 3C Assay for Intercellular Adhesion Molecule 1 (ICAM1) Biomarker Activity (AID 2283003); settings: primary human endothelial cells (HUVEC); actives raise or lower the signal
Summary of the method: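 Human vascular endothelial primary cells, 3C conditions, 24 h treatment. ICAM-1 by ELISA.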

[6] = BSK_3C_Proliferation: Cell Proliferation Assessment in the BioMAP Diversity Plus: 3C Assay (AID 2283006); settings: primary human endothelial cells (HUVEC);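 note: potency may reflect either rise or fall in cell number versus DMSO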
Summary of the method: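 Proliferation of human vascular endothelial primary cells after 48 h dosing, quantified as SRB-stained protein at 560 nm relative to DMSO.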

[7] = read-out: E-selectin (Homo sapiens) (UniProt P16581); experiment: BSK_3C_Eselectin: BioMAP Diversity Plus: 3C Assay for Eselectin Biomarker Activity (AID 2283015); settings: primary human endothelial cells (HUVEC); actives raise or lower the signal;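 note: cell surface E-selectin protein quantified by ELISA 24 h after dosing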
Summary of the method: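 Primary human umbilical vein endothelial cells (3C system) were dosed with chemical and cell-surface E-selectin measured by ELISA 24 h later. Bidirectional curve fitting used DMSO as negative control and baseline.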

[8] = read-out: Interleukin-1 alpha (IL1a), IL1A (gene 3552); experiment: BSK_BE3C_IL1a: BioMAP Diversity Plus: BE3C Assay for Interleukin-1 alpha (IL1a) Biomarker Activity (AID 2283016); settings: primary human bronchial epithelial cells; actives raise or lower the signal
Summary of the method: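 Cultures of primary human bronchial epithelial cells receive test chemical. After 24 h, IL-1a is quantified by ELISA, while parallel wells are fixed in TCA and SRB-stained for total protein. Changes in either direction are fitted relative to DMSO.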

[9] = read-out: Monocyte Chemoattractant Protein-1 (MCP1), CCL2 (gene 6347); experiment: BSK_3C_MCP1: BioMAP Diversity Plus: 3C Assay for Monocyte Chemoattractant Protein-1 (MCP1) Biomarker Activity (AID 2283017); settings: primary human endothelial cells (HUVEC); actives raise or lower the signal
Summary of the method: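 Primary human umbilical vein endothelial cells (3C system) were exposed to test chemical for 24 h, after which MCP-1 was quantified by ELISA. Activity was fitted bidirectionally against DMSO as negative control and baseline.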

[10] = read-out: Interleukin-8 (IL8), CXCL8 (gene 3576); experiment: BSK_3C_IL8: BioMAP Diversity Plus: 3C Assay for Interleukin-8 (IL8) Biomarker Activity (AID 2283020); settings: primary human endothelial cells (HUVEC); actives raise or lower the signal
Summary of the method: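 Human vascular endothelial cells (umbilical vein) in the 3C system; IL-8 level detected by ELISA at 24 h post-dose, with DMSO as baseline.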

[11] = read-out: Monokine induced gamma interferon (MIG), CXCL9 (gene 4283); experiment: BSK_3C_MIG: BioMAP Diversity Plus: 3C Assay for Monokine induced gamma interferon (MIG) Biomarker Activity (AID 2283021); settings: primary human endothelial cells (HUVEC); actives raise or lower the signal
Summary of the method: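 After 24 h of treatment, human umbilical vein endothelial cultures (3C system) had their MIG biomarker level determined by ELISA, with DMSO serving as negative control.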

[12] = BSK_3C_SRB: Viability Assessment in the BioMAP Diversity Plus: 3C Assay (AID 2283023); settings: primary human endothelial cells (HUVEC);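 note: fitted both ways against DMSO so a hit may be signal rise or drop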
Summary of the method: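 Primary human umbilical vein endothelial cells in the 3C system were read 24 h after compound dosing. Total protein was stained with 0.1% sulforhodamine B after 10% TCA fixation and read at 560 nm, with bidirectional fitting against DMSO as baseline.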

[13] = read-out: Matrix Metallopeptidase 1 (MMP1), MMP1 (gene 4312); experiment: BSK_BE3C_MMP1: BioMAP Diversity Plus: BE3C Assay for Matrix Metallopeptidase 1 (MMP1) Biomarker Activity (AID 2283024); settings: primary human bronchial epithelial cells; actives raise or lower the signal
Summary of the method: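 Dose cells, wait 24 h, run MMP1 ELISA; cells are human bronchial epithelial primaries. Both increases and decreases relative to DMSO counted.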

[14] = BSK_4H_SRB: Viability Assessment in the BioMAP Diversity Plus: 4H Assay (AID 2283027); settings: primary human endothelial cells (HUVEC);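 note: cells exposed to compound for 24 h before staining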
Summary of the method: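 Absorbance at 560 nm of SRB-stained total protein served as the viability read-out in confluent primary human umbilical vein endothelium 24 h after chemical treatment. Curves were fitted bidirectionally against DMSO as negative control.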

[15] = BSK_BE3C_SRB: Viability Assessment in the BioMAP Diversity Plus: BE3C Assay (AID 2283028); settings: primary human bronchial epithelial cells
Summary of the method: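 Human primary bronchial epithelial cells were exposed to test chemicals for 24 h. Total protein in parallel cultures was then measured by staining with 0.1% sulforhodamine B after 10% TCA fixation, with absorbance read at 560 nm. Activity was fitted bidirectionally against DMSO.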

[16] = read-out: Urokinase-type plasminogen activator receptor (uPAR), PLAUR (gene 5329); experiment: BSK_4H_uPAR: BioMAP Diversity Plus: 4H Assay for Urokinase-type plasminogen activator receptor (uPAR) Biomarker Activity (AID 2283030); settings: primary human endothelial cells (HUVEC); actives raise or lower the signal
Summary of the method: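 Primary human umbilical vein endothelial cells were exposed to chemical for 24 h before cell-surface uPAR was quantified by ELISA. Activity was fitted bidirectionally against the DMSO negative control baseline.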

[17] = read-out: Vascular endothelial growth factor receptor 2 (Homo sapiens) (UniProt P35968); experiment: BSK_4H_VEGFRII: BioMAP Diversity Plus: 4H Assay for Vascular endothelial growth factor receptor 2 (VEGFR2) Biomarker Activity (AID 2283031); settings: primary human endothelial cells (HUVEC); actives raise or lower the signal;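 for AC50: cell-surface VEGFR2 protein level quantified by ELISA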
Summary of the method: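 Primary human umbilical vein endothelial cells in the BioMAP 4H system were dosed with test chemical, and 24 h later VEGFRII was measured by ELISA. Activity was fitted bidirectionally against DMSO as negative control and baseline.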

[18] = read-out: Human Leukocyte Antigen - DR isotype (HLADR), HLA-DRA (gene 3122); experiment: BSK_BE3C_HLADR: BioMAP Diversity Plus: BE3C Assay for Human Leukocyte Antigen - DR isotype (HLADR) Biomarker Activity (AID 2283032); settings: primary human bronchial epithelial cells; actives raise or lower the signal
Summary of the method: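 Signal came from an ELISA for HLA-DR in human bronchial epithelial primary cells harvested 24 h after treatment; gain- and loss-of-signal fitting used DMSO controls as reference.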

[19] = read-out: Vascular cell adhesion molecule 1 (VCAM1), VCAM1 (gene 7412); experiment: BSK_4H_VCAM1: BioMAP Diversity Plus: 4H Assay for Vascular cell adhesion molecule 1 (VCAM1) Biomarker Activity (AID 2283033); settings: primary human endothelial cells (HUVEC); actives raise or lower the signal
Summary of the method: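 Endpoint derived from bidirectional fitting against DMSO controls of VCAM-1 ELISA signal in umbilical vein endothelial cells sampled at 24 h following treatment.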

[20] = read-out: Interferon-gamma inducible Protein 10 (IP10), CXCL10 (gene 3627); experiment: BSK_BE3C_IP10: BioMAP Diversity Plus: BE3C Assay for Interferon-gamma inducible Protein 10 (IP10) Biomarker Activity (AID 2283034); settings: primary human bronchial epithelial cells; actives raise or lower the signal
Summary of the method: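 Using primary human bronchial epithelial cultures, the assay captures IP-10 by ELISA one day (24 h) after exposure. Parallel SRB staining of total protein flags overt cytotoxicity. Fits run bidirectionally relative to DMSO.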

Measured: AC50

Chain of E-selectin (Homo sapiens) (P16581 whole entry, looked up): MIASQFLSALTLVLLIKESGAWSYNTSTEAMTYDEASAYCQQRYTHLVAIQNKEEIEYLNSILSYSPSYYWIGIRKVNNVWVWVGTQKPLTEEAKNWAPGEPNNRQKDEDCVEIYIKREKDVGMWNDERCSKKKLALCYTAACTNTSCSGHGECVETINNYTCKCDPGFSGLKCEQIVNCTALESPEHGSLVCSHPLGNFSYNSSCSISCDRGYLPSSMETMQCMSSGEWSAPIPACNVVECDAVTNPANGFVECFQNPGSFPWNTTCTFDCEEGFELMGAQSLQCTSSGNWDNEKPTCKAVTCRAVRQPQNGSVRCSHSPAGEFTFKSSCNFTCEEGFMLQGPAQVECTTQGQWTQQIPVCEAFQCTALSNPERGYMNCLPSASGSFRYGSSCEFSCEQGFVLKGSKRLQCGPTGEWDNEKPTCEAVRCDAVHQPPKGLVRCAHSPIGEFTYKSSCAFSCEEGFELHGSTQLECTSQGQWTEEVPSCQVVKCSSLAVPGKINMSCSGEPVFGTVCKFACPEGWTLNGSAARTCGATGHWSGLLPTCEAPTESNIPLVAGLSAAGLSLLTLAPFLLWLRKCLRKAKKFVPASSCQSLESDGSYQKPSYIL

[Cd+2].[Cl-].[Cl-]
active: [1] 1 µM and 863 nM | [4] 35.7 µM and 32.2 µM | [6] 30.1 µM and 30 µM | [10] 20 µM | [17] 6.83 µM | [18] 20 µM | [19] 31.6 µM and 27.1 µM | [20] 20 µM
inactive: [2] | [3] | [5] | [7] | [8] | [9] | [10] | [11] | [12] | [13] | [14] | [15] | [16] | [17]
